Measured values published in PubChem BioAssay (NCI).
The panel holds about 83,000 compounds, 20% with a hit somewhere; the sample as a whole holds those more often.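 Values shown are percent growth following 48 h exposure of cells in 96-well plates to a single concentration of compound; below 10 was considered active.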 Unmarked numbers belong to inactive results. Calls of active or inactive are those of the source.

How the values were obtained:
Assay in all cases: NCI-60 one-dose screen, 48 h (100 = growth as untreated, 0 = no growth, -100 = all killed)
SK-MEL-2 melanoma = conditions: 10 µM unless noted
EKVX NSCLC = conditions: 10 µM unless noted
SN12C renal = conditions: 10 µM unless noted
UO-31 renal = conditions: 10 µM unless noted
TK-10 renal = conditions: 10 µM unless noted
ACHN renal = conditions: 10 µM unless noted
CAKI-1 renal = conditions: 10 µM unless noted
A498 renal = conditions: 10 µM unless noted
CCRF-CEM leukemia = conditions: 10 µM unless noted
MOLT-4 leukemia = conditions: 10 µM unless noted
RPMI-8226 leukemia = conditions: 10 µM unless noted
OVCAR-5 ovarian = conditions: 10 µM unless noted
OVCAR-4 ovarian = conditions: 10 µM unless noted
SK-OV-3 ovarian = conditions: 10 µM unless noted
IGROV1 ovarian = conditions: 10 µM unless noted
OVCAR-3 ovarian = conditions: 10 µM unless noted
HS 578T breast = conditions: 10 µM
NCI/ADR-RES ovarian = conditions: 10 µM unless noted
OVCAR-8 ovarian = conditions: 10 µM unless noted
SR leukemia = conditions: 10 µM unless noted

| Structure (SMILES) | growth (SK-MEL-2 melanoma) | growth (EKVX NSCLC) | growth (SN12C renal) | growth (UO-31 renal) | growth (TK-10 renal) | growth (ACHN renal) | growth (CAKI-1 renal) | growth (A498 renal) | growth (CCRF-CEM leukemia) | growth (MOLT-4 leukemia) | growth (RPMI-8226 leukemia) | growth (OVCAR-5 ovarian) | growth (OVCAR-4 ovarian) | growth (SK-OV-3 ovarian) | growth (IGROV1 ovarian) | growth (OVCAR-3 ovarian) | growth (HS 578T breast) | growth (NCI/ADR-RES ovarian) | growth (OVCAR-8 ovarian) | growth (SR leukemia) |
| --- | --- | --- | --- | --- | --- | --- | --- | --- | --- | --- | --- | --- | --- | --- | --- | --- | --- | --- | --- | --- |
| O=C1C=CC(=O)N1c1cccc(N2C(=O)C=CC2=O)c1 | 111% | 95.6% | 106% | 28.4% | 33.1% | -26% (active) | 37.3% | 111% | -22.3% (active) | 103% | 91.7% | 102% | 98.1% | 111% | 111% | 66.4% | 114% | 110% |  |  |
| CN(CCO)c1ccc(N2Cc3ccccc3OC3=C2C(=O)c2c(O)ccc(O)c2C3=O)cn1 | -54.4% (active) | -38.5% (active) | -90.9% (active) | -100% (active) | -98.5% (active) | -100% (active) |  | -48.2% (active) | -12.2% (active) | -30.6% (active) | -16.2% (active) | -59.8% (active) | -97.5% (active) | -3.73% (active) | -72.7% (active) | -99.7% (active) | 28.4% | -2.37% (active) | 1.86% (active) |  |
| CC(=O)c1cccc(Nc2ncnc3ccc(NC(=O)c4ccco4)cc23)c1 | 98.1% | 84.8% | 87.4% | 64.8% | 99.6% | 87.1% |  | 82.4% | 96.5% | 77.5% | 75% | 90.4% | 89% | 104% | 86.1% |  | 102% | 92.7% | 92.1% | 90.2% |
| OC(c1cc2c(Cl)cc(Cl)cc2c2cc(C(F)(F)F)ccc12)C1CCCCN1 (stereo unspecified) | -65.3% (active) | -51.8% (active) | -79.1% (active) | -87.6% (active) | -87.7% (active) | -78.6% (active) |  | 0.166% (active) | -54.7% (active) | -62.6% (active) | -44.8% (active) |  |  | -18.3% (active) | -67.9% (active) | -86% (active) | -56.1% (active) | -60.4% (active) | -61% (active) | -63.5% (active) |
| CCCCCCCCCCCCCCCC1=NCC[N+]1(CCO)CCO | 85.2% | 72.3% | 67% | 42.1% | 66.6% | 67.1% | 79.5% | 86.8% |  | 43% |  | 43.1% | 61.4% | 95.1% | -16% (active) | 86.6% | 75.2% | 71.1% | 37% |  |
| Cn1c(=O)c2c3c(oc2c2ccccc21)C(=O)c1ccccc1C3=O | 92.6% | 70.7% | 81.8% | 54.8% | 94.5% | 75.5% |  | 93.3% | 19.1% | 2.39% (active) | 51.1% | 120% | 4.38% (active) | 93.6% | 68.7% | 21.6% | 93.2% | 76.9% | 85.3% |  |
| COc1ccc(/C(=C\c2cc(OC)c(OC)c(OC)c2)C(=O)Nc2nc3ccc(Cl)cc3s2)cc1 | 94.8% | 80.5% | 96.9% | 76.4% | 92.4% | 103% |  | 97.4% | 85% | 64.4% | 80.8% | 97.2% | 104% | 98.4% | 106% |  | 100% | 92% | 94.1% | 76.4% |
| COc1ccc(/C=c2\c(=O)n(-c3ccccc3)c3nn4c(=O)c(=O)[nH]nc4n23)cc1 | 109% | 104% | 108% | 83% | 133% | 114% |  | 118% | 106% | 110% | 110% | 146% | 107% | 113% | 113% | 115% | 114% | 106% | 109% | 108% |
| COC(=O)c1ccc(NC(N)=NCCC(C)(C)c2ccc(C(F)(F)F)cc2)nc1 | 70.3% | 20.3% | 53.4% | 34.2% | 49.6% | 65.2% |  | 51.8% | 34.2% | 4.23% (active) | -48.8% (active) | 74.2% | 31.6% | 60.2% | 54.7% |  | 75.5% | 36.6% | 50.1% | -22.2% (active) |
| Fc1cc(-c2nnc3sc(-c4ccc(Cl)cc4)nn23)c(Cl)cc1Cl | 95.7% | 96.2% | 103% | 78.1% | 99.9% | 101% |  | 97.8% | -75.3% (active) | 60.6% | 102% | 101% | 92.5% | 107% | 100% |  | 66.1% | 104% | 100% | 61.1% |
| C/C(=C\C(=N\N=C(N)N)c1ccc(Cl)cc1)c1ccc(Cl)cc1 | -86.4% (active) | -28.2% (active) | -73.8% (active) | -80.1% (active) | -83.4% (active) | -85.8% (active) |  | -93.6% (active) | -22.5% (active) | -48% (active) | -40.2% (active) | -75.5% (active) |  | -22.4% (active) | -60.6% (active) | -87.7% (active) | -50.9% (active) | -69.6% (active) | -80.9% (active) | -67.9% (active) |
| O=C(O)c1cn(-c2ccccc2)nc1-c1ccc(O)cc1 | 103% | 95.7% | 98.9% | 89.4% | 106% | 99.4% |  | 74.3% | 94% | 104% | 96.7% | 101% | 92.2% | 92.4% | 111% |  | 94.2% | 101% | 90.8% | 93.3% |
| CC(=O)N[C@@H](CCC(N)=O)C(=O)O | 118% | 107% | 85.7% | 65.7% | 107% | 94.7% | 73.8% | 86.6% |  | 95.3% | 107% |  | 111% | 96.7% | 84.9% | 102% | 81.7% | 98.9% | 98.8% | 104% |
| COc1ccc(/C=c2\c(=O)n(-c3ccccc3)c3nn4c(n23)=NNC42CCCCC2)cc1 | 108% | 91.8% | 98.5% | 63.2% | 159% | 90.5% | 85.6% | 93.4% |  | 98.8% | 107% |  | 106% | 95.5% | 88.5% | 95.9% | 104% | 99.4% | 95.1% | 115% |
| COc1ccc(Sc2[nH]c(C=O)c3ccccc23)cc1 | 69% | 33.2% | 89% | 57.7% | 34.1% | 87.1% |  | 33.1% | 0.79% (active) | 41.9% | -17.3% (active) | 28.5% | 60.3% | 47.7% | 73.1% | 65.7% | 54.4% | 46.8% | 69.3% | 16.6% |
| CN(C)c1ccc(/C=C(\C#N)c2nc3ccccc3n2C)cc1 | 46.6% | 28.3% | 54% | 46.2% | 37.7% | 55.3% | 13.7% |  | 31.2% | 29.5% | 15.8% | 64.3% | 55.2% | 34.8% | 32.3% | -8.87% (active) |  | 27.6% | 40.3% | 29.2% |
| O=C(Nc1cnc(C(F)(F)F)cn1)c1cc(Cl)ccc1O | -27.6% (active) | 7.75% (active) | 5.36% (active) | -5.6% (active) | 1.77% (active) | 3.85% (active) |  | -53.5% (active) | 14.9% | 1.24% (active) | -21.7% (active) | 28.3% | 14% | -5.59% (active) | 23.8% | 15.6% | 8.53% (active) | 8.26% (active) | 4.89% (active) |  |
